Results on 14 compounds are retold here after PubChem BioAssay.

Activity calls are given as the source filed them.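 Rule for the calls, unless noted: active = visual image review flags a hit and inhibition of aggregation exceeds 20%; inconclusive = visual hit but inhibition at or below 20%; inactive = no hit on visual image review.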

Experiment [1] in a line: inhibitors of TNFa-induced NFkB p65 translocation, primary screen, imaging, HUVEC, MLSMR starter and 10KST1 sets (AID 438;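 active = inhibition above 20% together with a positive visual image hit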;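 note: compound added about 3h40 before a 20 min TNFalpha stimulation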;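 for inhibition: signal is the nuclear over cytoplasmic p65 intensity ratio per well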). The settings on record: HUVEC TNFa-induced p65 nuclear translocation; cell count: measured here: nuclei count (cytotoxicity indicator), at 2.08 µM; inhibition: at 2 µM, stronger effect = higher value, 0% TNFa-plus-vehicle, 100% no-TNFa wells.
Experiment [2] in a line: reduction of polyQ htt aggregates in cells – imaging, exon1htt(103Q)mCFP cells, high-content imaging, primary screen (AID 483).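 For nuclei count: percent of the per-plate median nuclei count of sample wells.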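 Note: compound exposure lasted 3 days before fixation.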 The settings on record: exon1htt(103Q)mCFP cell line, aggregate imaging, at 2 µM; inhibition of aggregation: stronger effect = higher value; nuclei count: measured here: cell count, toxicity.
Experiment [3] can be described thus: endothelial E-selectin expression blockers – imaging, HUVEC, immunofluorescence, MLSMR starter and 10KST1 sets, primary screen (AID 487;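 active = visually confirmed hit in the image check and inhibition above 20%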;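 for inhibition: signal is fraction of cell area covered by stained E-selectin grains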;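 for nuclei count: 100% = median nuclei count of all wells on the same plate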). The settings on record: HUVEC TNFalpha-induced E-selectin immunofluorescence imaging, at 2 µM; inhibition: stronger effect = higher value; nuclei count: measured here: cell number, toxicity.
Experiment [4] deals with Voltage-gated potassium channel subunit beta-2 (Rattus norvegicus) (UniProt P62483). The experiment can be described thus: inhibitors of rat Kvbeta2 reductase activity – biochemical, NADPH fluorescence, primary screen (AID 622;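 active = fluorescence slope higher than the sample average by over 3 SD, cut at about -0.22 in these data, passing the limit was not always enough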;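 note: slope of raw intensity against log time taken from 70 to 1610 s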). Conditions: recombinant KvBeta, 4-cyanobenzaldehyde reduction, at 10 µM, stronger effect = higher value.
The target is the same in experiment [5]. As to the kind of experiment: enhancers of rat Kvbeta2 NADPH turnover – biochemical, NADPH fluorescence, primary screen (AID 623;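 active = NADPH fluorescence slope more negative than the mean of all samples by about 3 SD, 99.7% confidence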;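 note: fluorescence intensity change per second fitted from 20 to 320 s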). Conditions: Recombinant KvBeta, NADPH fluorescence decrease slope, 10 min; at 10 µM; stronger effect = lower value.
Experiment [6] deals with Alpha-2C adrenergic receptor (Homo sapiens) (UniProt P18825). As to the kind of experiment: compounds altering alpha2C-coupled GIRK flux – cell-based, HEK293 alpha2C/GIRK1/2, thallium flux, primary screen (AID 624;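 active = fluorescence slope after compound addition differing from the mean of all screened samples at 99.7% confidence, in either direction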;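 note: slope of fluorescence ratio to pre-addition baseline per second over 15 to 24 s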). The settings on record: thallium flux BTC fluorescence, at 10 µM, actives lie on both sides.
Experiment [7] is described as follows: blockers of RIG-like receptor reporter activation – cell-based, Sendai virus stimulus, luciferase, 10K MLSCN set, TLR/RLR signaling modifier project, primary screen (AID 602276;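 active = inhibition at or above 50% at 10 µM; inactive = inhibition below 50%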;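 note: firefly luciferase from ISG56 promoter only with Renilla not read in this screen; 0% = Sendai virus plus DMSO and 100% = medium plus DMSO without virus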). The settings on record: HEK293 RL24 IRF3 luciferase reporter, at 10 µM, stronger effect = higher value. (In general: Reporter assays use an easily measured gene product as a stand-in for the process of interest.)

The nature of experiment [8]: TLR3 IRF3 reporter activation blockers – cell-based, poly I:C stimulus, luciferase, 10K MLSCN set, primary screen (AID 602277;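 active = inhibition of the reporter signal at or above 50%; inactive = inhibition below 50%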). The settings on record: HEK293-TLR3 RL24 IRF3 luciferase reporter, at 10 µM, stronger effect = higher value.

As a reminder, the inhibition is the drop in the measured response relative to a control, in per cent.

Sequence of Voltage-gated potassium channel subunit beta-2 (Rattus norvegicus) (P62483 whole entry, looked up): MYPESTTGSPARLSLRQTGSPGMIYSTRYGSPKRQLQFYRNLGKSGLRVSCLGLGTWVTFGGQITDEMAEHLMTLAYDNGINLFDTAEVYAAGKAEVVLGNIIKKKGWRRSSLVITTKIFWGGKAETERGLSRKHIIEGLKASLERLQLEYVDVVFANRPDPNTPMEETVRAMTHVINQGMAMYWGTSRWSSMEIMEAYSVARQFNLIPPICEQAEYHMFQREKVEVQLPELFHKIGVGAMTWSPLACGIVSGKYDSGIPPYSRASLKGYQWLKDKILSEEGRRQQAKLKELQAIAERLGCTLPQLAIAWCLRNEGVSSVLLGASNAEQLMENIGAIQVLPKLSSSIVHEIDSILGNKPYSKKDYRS
Sequence of Alpha-2C adrenergic receptor (Homo sapiens) (P18825 whole entry, looked up): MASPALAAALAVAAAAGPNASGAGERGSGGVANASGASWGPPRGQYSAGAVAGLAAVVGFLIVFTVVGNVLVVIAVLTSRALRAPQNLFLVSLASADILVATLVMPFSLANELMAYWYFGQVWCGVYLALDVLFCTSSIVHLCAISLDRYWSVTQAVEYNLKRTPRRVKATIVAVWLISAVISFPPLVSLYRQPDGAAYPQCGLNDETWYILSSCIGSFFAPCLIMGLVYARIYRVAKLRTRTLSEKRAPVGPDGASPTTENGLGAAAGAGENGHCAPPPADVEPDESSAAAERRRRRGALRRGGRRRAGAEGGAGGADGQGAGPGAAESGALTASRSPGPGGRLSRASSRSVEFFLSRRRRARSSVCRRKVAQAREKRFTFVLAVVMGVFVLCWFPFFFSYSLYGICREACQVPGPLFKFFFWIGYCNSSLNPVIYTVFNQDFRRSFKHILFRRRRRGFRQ

Take `C=CCc1c(C)nc(SC)nc1Nc1ccc(C(=O)O)cc1`: the cell count in experiment [1] was determined as 497. Moreover, the inhibition in experiment [1] was 7.2% (inactive); in experiment [3] it was -41.5% (inactive); in experiment [7], 4.8% (inactive); in experiment [8], 21.7% (inactive). Besides, the inhibition of aggregation in experiment [2] is 7.3% (inactive). Moreover, the nuclei count is 106% in experiment [2] and 118% in experiment [3]. For the same compound, the fluorescence slope in experiment [4] is -0.488 (inactive). For the same compound, the NADPH fluorescence slope in experiment [5] is -3.9e-05 (inactive). Besides, the slope in experiment [6] was 0.00683 (inactive).

For `O=C(CN1C(=O)CCS(=O)(=O)c2ccccc21)Nc1cccc(F)c1`, the cell count in experiment [1] came to 383. Besides, the inhibition in experiment [1] was -6.8% (inactive); in experiment [3] it was -27.1% (inactive); in experiment [7] it was 1.07% (inactive); in experiment [8] it was 10.8% (inactive). In addition, the inhibition of aggregation in experiment [2] was -2.1% (inactive). In addition, the nuclei count in experiment [2] amounted to 113%; in experiment [3], 135%. Besides, in experiment [4], the fluorescence slope was -0.335 (inactive). In experiment [5], the NADPH fluorescence slope is -4.5e-05 (inactive). Moreover, the slope in experiment [6] is 0.00547 (inactive).

As for `O=C(Nc1ccc2c(c1)nc1n2CCN(Cc2ccccc2)C1)c1cccs1`, the cell count in experiment [1] is 420. The inhibition in experiment [1] was -13.3% (inactive); in experiment [3], 11.1% (inactive); in experiment [7], -17.8% (inactive); in experiment [8], -84.2% (inactive). The inhibition of aggregation in experiment [2] is 6.4% (inactive). Moreover, the nuclei count in experiment [2] was determined as 89.3%; in experiment [3], 73.9%. Moreover, the fluorescence slope in experiment [4] was -0.461 (inactive). The NADPH fluorescence slope in experiment [5] is -0.000271 (inactive). Besides, the slope in experiment [6] is 0.00505 (inactive).

Turning to `CC(C)(C)NC(=O)Cn1c(=O)oc2ccc(Cl)cc21`, the cell count in experiment [1] was 676. For the same compound, the inhibition was 0% (inactive) in experiment [1], -47.1% (inactive) in experiment [3], 0.919% (inactive) in experiment [7] and 20.8% (inactive) in experiment [8]. Moreover, the inhibition of aggregation in experiment [2] was 1.8% (inactive). The nuclei count in experiment [2] stood at 116%; in experiment [3], 106%. In addition, the fluorescence slope in experiment [4] was -0.407 (inactive). Further, in experiment [5], the NADPH fluorescence slope was 6.2e-05 (inactive). Moreover, the slope in experiment [6] was 0.00569 (inactive).

Regarding `CCc1cccc(NC(=O)CCc2nc(-c3cccs3)no2)c1`, the cell count in experiment [1] came to 681. Moreover, the inhibition in experiment [1] was 11.3% (inactive); in experiment [3], 7.6% (inactive); in experiment [7], -5.35% (inactive); in experiment [8] it was 18.5% (inactive). Besides, the inhibition of aggregation in experiment [2] was -7.6% (inactive). Besides, the nuclei count in experiment [2] was determined as 106%; in experiment [3], 114%. For the same compound, in experiment [4], the fluorescence slope is -0.531 (inactive). For the same compound, the NADPH fluorescence slope in experiment [5] was -2.7e-05 (inactive). In addition, the slope in experiment [6] is 0.00567 (inactive).

As for `CSC1=N/C(=C\C=C\c2cccs2)C(=O)S1`, the cell count in experiment [1] was found to be 374. Besides, the inhibition was -11.5% (inactive) in experiment [1], 0.2% (inactive) in experiment [3], 10.5% (inactive) in experiment [7] and 28.8% (inactive) in experiment [8]. For the same compound, the inhibition of aggregation in experiment [2] is -80.1% (inactive). In addition, the nuclei count is 106% in experiment [2] and 115% in experiment [3]. Further, the fluorescence slope in experiment [4] was -0.343 (inactive). For the same compound, the NADPH fluorescence slope in experiment [5] is -4.4e-05 (inactive). In addition, the slope in experiment [6] was 0.00431 (inactive).

On to `CCOC(=O)Cn1c(=O)c(-c2ccccc2N)nc2ccccc21`, for which the cell count in experiment [1] was 620. The inhibition in experiment [1] was -1.8% (inactive); in experiment [3], -50.2% (inactive); in experiment [7] it was 12.3% (inactive); in experiment [8], 33.1% (inactive). The inhibition of aggregation in experiment [2] was 2.1% (inactive). Further, the nuclei count was 124% in experiment [2] and 116% in experiment [3]. Also, in experiment [4], the fluorescence slope was -0.542 (inactive). In addition, the NADPH fluorescence slope in experiment [5] is -3.7e-05 (inactive). Besides, the slope in experiment [6] is 0.00661 (inactive).

Take `Cc1c(C(=O)OCC(C)(C)CN(C)C)oc2ccccc12`: the cell count in experiment [1] is 428. In addition, the inhibition in experiment [1] was -3.3% (inactive); in experiment [3], -39.5% (inactive); in experiment [7], -31.4% (inactive); in experiment [8], -27.6% (inactive). Besides, the inhibition of aggregation in experiment [2] is -15.2% (inactive). Moreover, the figures for the nuclei count in experiment [2] and in experiment [3] were 107% and 118%, respectively. The fluorescence slope in experiment [4] is -0.328 (inactive). Besides, the NADPH fluorescence slope in experiment [5] was 2.8e-05 (inactive). Also, the slope in experiment [6] is 0.00529 (inactive).

For the compound `C=CCn1c(SCC(=O)c2ccc(OC)cc2)nnc1C(C)NC(=O)c1cccs1` (centres undefined), the cell count in experiment [1] stood at 661. In addition, the inhibition was -0.6% (inactive) in experiment [1], -44.6% (inactive) in experiment [3], 10.6% (inactive) in experiment [7] and 12.5% (inactive) in experiment [8]. Also, the inhibition of aggregation in experiment [2] was 1.5% (inactive). The nuclei count came to 127% in experiment [2] and 132% in experiment [3]. For the same compound, in experiment [4], the fluorescence slope is -0.349 (inactive). The NADPH fluorescence slope in experiment [5] is -4e-06 (inactive). The slope in experiment [6] is 0.00302 (inactive).

On to `COc1ccc(S(=O)(=O)Cc2ccc(C(=O)NCCc3ccc(S(N)(=O)=O)cc3)o2)cc1`, for which the cell count in experiment [1] worked out at 686. For the same compound, the inhibition in experiment [1] was 0.6% (inactive); in experiment [3], -51.1% (inactive); in experiment [7], 9.1% (inactive); in experiment [8], 28.2% (inactive). Also, in experiment [2], the inhibition of aggregation is 41.2% (active). For the same compound, the nuclei count in experiment [2] was found to be 71.5%; in experiment [3], 114%. Further, the fluorescence slope in experiment [4] was -0.561 (inactive). Further, the NADPH fluorescence slope in experiment [5] was -2.1e-05 (inactive). The slope in experiment [6] was 0.00625 (inactive).

With `CCOc1ccc(N2C(=O)CC(N3CC(C)OC(C)C3)C2=O)cc1` (centres undefined), the cell count in experiment [1] is 578. Further, the inhibition was -14.1% (inactive) in experiment [1], 3.9% (inactive) in experiment [3], 9.5% (inactive) in experiment [7] and 25.7% (inactive) in experiment [8]. Further, in experiment [2], the inhibition of aggregation was -12% (inactive). Also, the results for the nuclei count in experiment [2] and in experiment [3] were 104% and 128%, respectively. The fluorescence slope in experiment [4] is -0.357 (inactive). The NADPH fluorescence slope in experiment [5] is 5.9e-06 (inactive). Also, the slope in experiment [6] is 0.00636 (inactive).

On to `CCOC(=O)c1oc2ccccc2c1NC(=O)COC`, for which the cell count in experiment [1] came to 602. Also, the inhibition in experiment [1] is -1.8% (inactive); in experiment [3] it was 66.5% (inactive); in experiment [7], -14.3% (inactive); in experiment [8], 4.92% (inactive). Moreover, the inhibition of aggregation in experiment [2] was 15.5% (inactive). The results for the nuclei count in experiment [2] and in experiment [3] were 92.3% and 59.1%, respectively. Besides, in experiment [4], the fluorescence slope was -0.486 (inactive). Further, in experiment [5], the NADPH fluorescence slope was -1.7e-05 (inactive). The slope in experiment [6] is 0.00552 (inactive).

Consider `COc1cc(Br)cc(CN2CCN(C/C=C/c3ccccc3)CC2)c1O`, for which the cell count in experiment [1] stood at 273. The inhibition in experiment [1] is 5.8% (inactive); in experiment [3], 3% (inactive); in experiment [7], -0.336% (inactive); in experiment [8], -8.7% (inactive). Further, the inhibition of aggregation in experiment [2] was -5% (inactive). Moreover, the nuclei count in experiment [2] was 98.5%; in experiment [3], 108%. Besides, in experiment [4], the fluorescence slope is -0.606 (inactive). Besides, the NADPH fluorescence slope in experiment [5] is -8.8e-06 (inactive). The slope in experiment [6] was 0.00359 (inactive).

On to `CC(C)N(C(=O)CSc1nnc(NC(=O)C2CCC2)s1)C(C)C`, for which the cell count in experiment [1] is 599. Also, the inhibition was -0.6% (inactive) in experiment [1], -108% (inactive) in experiment [3], 17.8% (inactive) in experiment [7] and 25.1% (inactive) in experiment [8]. Further, the inhibition of aggregation in experiment [2] is -7.3% (inactive). Further, the nuclei count in experiment [2] came to 86.3%; in experiment [3], 110%. The fluorescence slope in experiment [4] was -0.466 (inactive). Also, in experiment [5], the NADPH fluorescence slope was 2.4e-05 (inactive). Further, in experiment [6], the slope was 0.00479 (inactive).
